{"source": "the supplement of paper PMC5641865", "about": "“A screen for kinase inhibitors identifies antimicrobial imidazopyridine aminofurazans as specific inhibitors of the Listeria monocytogenes PASTA kinase PrkA” (The Journal of Biological Chemistry, 2017)", "note": "± gives the standard deviation of the averaged measurements.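 Further: End-point A600 read in BHI broth at 37 °C with 2% DMSO, inhibition computed as (1 − OD with compound plus ceftriaxone ÷ OD with ceftriaxone only) × 100.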", "data": [{"tested_on": "Listeria monocytogenes 10403S", "experiment": "growth inhibition relative to ceftriaxone-alone control; higher = stronger potentiation of ceftriaxone growth inhibition", "conditions": "10 µM; ceftriaxone 1 ug/ml; 12 h", "units": {"growth inhibition": "%"}, "values": [{"smiles": "COc1cc2c(cc1Nc1nc(Nc3cccc(F)c3C(N)=O)c3cc[nH]c3n1)N(C(=O)CN1CCN(C(C)C)CC1)CC2", "growth inhibition": "-7.97 ± 11"}, {"smiles": "CNC(=O)c1cc(COc2nnc(Nc3ccc(Cl)cc3)c3ccoc23)ccn1", "note": "[Telatinib (BAY 57-9352)]", "growth inhibition": "22.8 ± 32"}, {"smiles": "CS(=O)(=O)CCNCc1nc(-c2ccc3ncnc(Nc4ccc(OCc5cccc(C(F)(F)F)c5)cc4)c3c2)cs1", "growth inhibition": "-8.22 ± 14"}, {"smiles": "CS(=O)(=O)CCNCc1ccc(-c2ccc3ncnc(Nc4ccc(OCc5ccccc5)cc4)c3c2)o1", "growth inhibition": "-2.04 ± 4.2"}, {"smiles": "CN(C)CCCn1c(-c2nonc2N)nc2cnccc21", "growth inhibition": "-5.31 ± 2.5"}, {"smiles": "COc1ccc(-c2ccc3c(N4CCOCC4)nc(N4C[C@@H](C)O[C@@H](C)C4)nc3n2)cc1CO", "growth inhibition": "-4.35 ± 2.4"}, {"smiles": "COc1cc(Nc2ncc3c(n2)-c2ccc(Cl)cc2C(c2c(F)cccc2OC)=NC3)ccc1C(=O)O", "growth inhibition": "43 ± 37"}, {"smiles": "Fc1ccc(Nc2nccc(-c3c(-c4ccc(C(F)(F)F)cc4)nn4ncccc34)n2)cc1F", "growth inhibition": "-3.35 ± 4.4"}, {"smiles": "Cn1cnc(N)c2ncnc1-2", "note": "[3-Methyladenine]", "growth inhibition": "4.53 ± 5.3"}, {"smiles": "c1ccc(-c2nc3n(c2-c2ccc4c(c2)OCO4)CCC3)nc1", "growth inhibition": "-10.3 ± 17"}, {"smiles": "COc1ccc2[nH]c3c4[nH]c5ccc(OC)cc5c4c4c(c3c2c1)C(=O)NC4=O", "growth inhibition": "-8.86 ± 4.5"}, {"smiles": "Cc1ccc2c(c1)/C(=N/Nc1ccc(S(N)(=O)=O)cc1)C(=O)N2", "growth inhibition": "2.4 ± 3.2"}, {"smiles": "Oc1ccc(-c2nc(-c3ccc(F)cc3)c(-c3ccncc3)[nH]2)cc1", "growth inhibition": "23.7 ± 32"}, {"smiles": "CN1CCC(n2cnc(-c3ccc(F)cc3)c2-c2ccnc(Nc3ccccc3)n2)CC1", "growth inhibition": "-8.92 ± 3.6"}, {"smiles": "Cn1cnc2c(F)c(Nc3ccc(Br)cc3Cl)c(C(=O)NOCCO)cc21", "note": "[AZD6244 (Selumetinib)]", "growth inhibition": "0.682 ± 22"}, {"smiles": "CCOc1ccn(-c2ccc(F)cc2)c(=O)c1C(=O)Nc1ccc(Oc2ccnc(N)c2Cl)c(F)c1", "growth inhibition": "23.6 ± 24"}, {"smiles": "Oc1c2ccccc2c2c3c(cccc13)N=N2", "growth inhibition": "10.4 ± 10"}, {"smiles": "CC[C@H](CO)Nc1nc(NCc2ccccc2)c2ncn(C(C)C)c2n1", "note": "[Roscovitine (Seliciclib, CYC202)]", "growth inhibition": "22.9 ± 22"}, {"smiles": "O=C1NC(=O)/C(=C/c2ccc3nccc(-c4ccncc4)c3c2)S1", "growth inhibition": "19.4 ± 3.5"}, {"smiles": "C[C@@H]1CN(CC(=O)Nc2ccc3c(c2)Cc2cccc(-c4cc(=O)cc(N5CCOCC5)o4)c2S3)C[C@H](C)O1", "growth inhibition": "27.5 ± 4.1"}, {"smiles": "N#Cc1c(NC(=O)c2ccc(F)cc2)sc2c1CCCC2", "growth inhibition": "1.2 ± 5.5"}, {"smiles": "CO[C@H]1C[C@@H]2CC[C@@H](C)[C@@](O)(O2)C(=O)C(=O)N2CCCC[C@H]2C(=O)O[C@H]([C@H](C)C[C@@H]2CC[C@@H](OP(C)(C)=O)[C@H](OC)C2)CC(=O)[C@H](C)/C=C(\\C)[C@@H](O)[C@@H](OC)C(=O)[C@H](C)C[C@H](C)/C=C/C=C/C=C/1C", "note": "[Deforolimus (Ridaforolimus)]", "growth inhibition": "39.2 ± 14"}, {"smiles": "COc1cc2c(Oc3ccc4[nH]c(C)cc4c3F)ncnc2cc1OCCCN1CCCC1", "note": "[Cediranib (AZD2171)]", "growth inhibition": "46 ± 7.5"}, {"smiles": "COc1cc(C=NNc2ncnc3c2cnn3-c2ccccc2)ccc1O", "growth inhibition": "3.9 ± 5.4"}, {"smiles": "COc1ccc(-c2nn3ncccc3c2-c2ccnc(Nc3ccc4c(c3)OCCO4)n2)cc1", "growth inhibition": "-7.96 ± 4.1"}, {"smiles": "Fc1ccc(-c2ncn(C3CCNCC3)c2-c2ccnc(Oc3ccc4c(c3)OCO4)n2)cc1", "growth inhibition": "-3.86 ± 1.5"}, {"smiles": "Cn1c(-c2nonc2N)nc2cnccc21", "growth inhibition": "-5.76 ± 4.5"}, {"smiles": "Nc1cc(C(F)(F)F)c(-c2cc(N3CCOCC3)nc(N3CCOCC3)n2)cn1", "growth inhibition": "47 ± 35"}, {"smiles": "O=C(NCCCNc1nc(Nc2cccc(NC(=O)N3CCCC3)c2)ncc1I)c1cccs1", "growth inhibition": "-19.4 ± 21"}, {"smiles": "COc1ccc(-c2coc3ncnc(N)c23)cc1", "growth inhibition": "8.14 ± 12"}, {"smiles": "CN(C)CCNC(=O)Nc1ccc(N(C)c2ccnc(Nc3ccc(CS(C)(=O)=O)cc3)n2)cc1", "growth inhibition": "-2.69 ± 2"}, {"smiles": "CNC(=O)c1ncccc1Nc1nc(Nc2cc3c(cc2OC)CCCN3C(=O)CN(C)C)nc2[nH]ccc12", "growth inhibition": "-2.03 ± 1.3"}, {"smiles": "COC(=O)Nc1nc2ccc(Oc3ccc(NC(=O)Nc4cccc(Cl)c4)cc3)cc2[nH]1", "growth inhibition": "-4.18 ± 4.6"}, {"smiles": "CN(C)CCOc1ccc(-c2cc(-c3ccc4c(c3)CCC4=NO)c(-c3ccncc3)o2)cc1", "growth inhibition": "36.5 ± 39"}, {"smiles": "COc1cc(N2CCN(C(C)C)CC2)ccc1Nc1nc(Nc2ccc(F)cc2C(=O)NC[C@@H](O)CO)c2cc[nH]c2n1", "growth inhibition": "5.09 ± 0.17"}, {"smiles": "FC(F)c1nc2ccccc2n1-c1nc(N2CCOCC2)nc(N2CCOCC2)n1", "growth inhibition": "19.6 ± 15"}, {"smiles": "CN(C[C@@H]1COCCO1)S(=O)(=O)Nc1ccc2ccc3ncc(-c4cnn(C)c4)cc3c(=O)c2c1", "growth inhibition": "-22.01 ± 0.12"}, {"smiles": "CCCS(=O)(=O)Nc1ccc(F)c(C(=O)c2c[nH]c3ncc(-c4ccc(Cl)cc4)cc23)c1F", "note": "[Vemurafenib (PLX4032)]", "growth inhibition": "-29.7 ± 26"}]}]}
